Source: paper PMC5540273 (PLoS ONE, 2017)

Columns and labels:
Details in all cases: concentration: 1 μM, replicates: in singlicate; n = 1
[1] = system: HIPK3
[2] = system: HIPK4
[3] = system: HPK1
[4] = system: HUNK
[5] = system: ICK
[6] = system: IGF1R
[7] = system: T1, IKK-alpha
T1 construct: gene CHUK

[8] = system: T2, IKK-beta
T2 construct: gene IKBKB

[9] = system: T3, IKK-epsilon
T3 construct: gene IKBKE

[10] = system: INSRR
[11] = system: INSR
[12] = system: IRAK1
[13] = system: IRAK3
[14] = system: IRAK4
[15] = system: ITK
[16] = system: JAK1(JH1domain-catalytic)
[17] = system: JAK1(JH2domain-pseudokinase)
[18] = system: JAK2(JH1domain-catalytic)
[19] = system: JAK3(JH1domain-catalytic)
[20] = system: T4, JNK1
T4 construct: gene MAPK8
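Also: KINOMEscan kinase panel screen.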

Compound | %Inh [1] [%] | %Inh [2] [%] | %Inh [3] [%] | %Inh [4] [%] | %Inh [5] [%] | %Inh [6] [%] | %Inh [7] [%] | %Inh [8] [%] | %Inh [9] [%] | %Inh [10] [%] | %Inh [11] [%] | %Inh [12] [%] | %Inh [13] [%] | %Inh [14] [%] | %Inh [15] [%] | %Inh [16] [%] | %Inh [17] [%] | %Inh [18] [%] | %Inh [19] [%] | %Inh [20] [%]
C[C@@H]1CC[C@H](C(=O)NC2CCCCC2)CN1c1cc(-c2ccc3c(N)n[nH]c3c2)nc(N)n1 [GSK2291363] | 14 | 0 | 50 | 0 | 18 | 30 | 0 | 0 | 25 | 0 | 10 | 34 | 0 | 28 | 22 | 7 | 11 | 9 | 0 | 34
COc1cc2nccc(Nc3cccc(Oc4ccccc4)c3)c2cc1OC.Cl [GW284543] | 0 | 21 | 2 | 15 | 0 | 14 | 0 | 0 | 0 | 0 | 4 | 0 | 2 | 0 | 13 | 0 | 1 | 0 | 0 | 1
Nc1ncnc2c1ncn2-c1ccc(Cl)cc1 [AH2635] | 0 | 0 | 27 | 19 | 0 | 0 | 0 | 0 | 30 | 0 | 0 | 17 | 0 | 0 | 0 | 2 | 0 | 4 | 0 | 0
Cc1ccc(Oc2ccc(Nc3ncnc4cc[nH]c34)cc2C)cn1 | 24 | 0 | 0 | 4 | 33 | 0 | 0 | 8 | 50 | 0 | 11 | 6 | 16 | 0 | 0 | 0 | 24 | 18 | 0 | 43
COc1cc2ncn(-c3cc(OCc4ccncc4Br)c(C(N)=O)s3)c2cc1OC [GW854278] | 15 | 32 | 0 | 0 | 5 | 0 | 6 | 3 | 0 | 7 | 1 | 3 | 27 | 3 | 0 | 0 | 19 | 0 | 0 | 0
CCC(=O)c1c(-c2ccccc2)c2cc(Cl)ccc2c(=O)n1Cc1cc(S(C)(=O)=O)n(CCC(C)(C)O)n1 | 0 | 3 | 17 | 0 | 0 | 4 | 0 | 3 | 30 | 10 | 13 | 2 | 25 | 1 | 5 | 3 | 0 | 0 | 3 | 99.6
COc1ccc(-c2cc3c(C)nc(N)nc3n([C@H]3CC[C@H](O)CC3)c2=O)cn1 | 0 | 0 | 0 | 0 | 0 | 0 | 0 | 0 | 0 | 0 | 0 | 0 | 0 | 0 | 0 | 0 | 0 | 0 | 0 | 0
COc1cc(Nc2nccc(N3CCC(NC(=O)C(C)c4ccc(Cl)cc4)C3)n2)cc(OC)c1OC (centres unmarked) [GSK1379757] | 0 | 0 | 37 | 16 | 0 | 13 | 0 | 0 | 23 | 0 | 0 | 41 | 68 | 10 | 11 | 20 | 0 | 86 | 0 | 3
COc1ccc(CNC(=O)NC2CCN(c3ccnc(Nc4ccc(F)cc4)n3)C2)cc1 (centres unmarked) [GSK1379706] | 30 | 8 | 49 | 0 | 0 | 13 | 3 | 0 | 30 | 0 | 17 | 45 | 0 | 0 | 8 | 13 | 0 | 39 | 0 | 19
O=C(Nc1n[nH]c2nc(-c3ccccc3)c(Cl)cc12)C1CC1 [SB-734909] | 33 | 0 | 11 | 20 | 29 | 0 | 43 | 56 | 0 | 8 | 31 | 26 | 23 | 24 | 0 | 14 | 22 | 13 | 0 | 56
Cc1ccccc1COc1cc(-n2cnc3cc(Cl)ccc32)sc1C(N)=O [GW813349] | 12 | 21 | 62 | 18 | 0 | 9 | 0 | 0 | 62 | 23 | 3 | 22 | 3 | 17 | 13 | 0 | 20 | 17 | 0 | 24
CCn1c(-c2nonc2N)nc2ccccc21 [SB-693162/GW549034] | 62 | 1 | 7 | 36 | 64 | 0 | 23 | 49 | 29 | 48 | 17 | 0 | 0 | 48 | 0 | 8 | 0 | 0 | 0 | 78
O=C(Nc1ccc2c(c1)OCO2)NC1CCN(c2ccnc(NCc3ccc(F)cc3)n2)CC1 [GSK1379859] | 9 | 0 | 29 | 1 | 0 | 0 | 0 | 0 | 11 | 0 | 45 | 0 | 0 | 0 | 0 | 7 | 0 | 0 | 0 | 0
COC(=O)c1c(-c2ccccc2)c2cc(C)ccc2c(=O)n1Cc1ccccc1 | 0 | 0 | 0 | 0 | 0 | 5 | 0 | 0 | 0 | 1 | 1 | 21 | 0 | 20 | 1 | 0 | 0 | 0 | 0 | 44
COC(=O)c1c(-c2ccccc2)c2cc(Br)ccc2c(=O)n1Cc1ccc(NC(=O)CCC(=O)O)cc1 | 0 | 0 | 0 | 0 | 14 | 0 | 0 | 0 | 0 | 13 | 8 | 8 | 25 | 16 | 12 | 5 | 0 | 0 | 0 | 99
COc1ccc(-c2cc3c(C)nc(N)nc3n([C@H]3CC[C@H](OCCO)CC3)c2=O)cn1 | 5 | 0 | 0 | 0 | 0 | 0 | 0 | 0 | 0 | 0 | 24 | 4 | 19 | 3 | 0 | 0 | 22 | 0 | 0 | 0

Compound | %Inh [1] [%] | %Inh [2] [%] | %Inh [3] [%] | %Inh [4] [%] | %Inh [5] [%] | %Inh [6] [%] | %Inh [7] [%] | %Inh [8] [%] | %Inh [9] [%] | %Inh [10] [%] | %Inh [11] [%] | %Inh [12] [%] | %Inh [13] [%] | %Inh [14] [%] | %Inh [15] [%] | %Inh [16] [%] | %Inh [17] [%] | %Inh [18] [%] | %Inh [19] [%] | %Inh [20] [%]
COC(=O)c1c(-c2ccccc2)c2cc(Br)ccc2c(=O)n1Cc1ccc(S(C)(=O)=O)cc1 | 10 | 5 | 0 | 27 | 50 | 9 | 9 | 6 | 15 | 1 | 13 | 19 | 32 | 18 | 30 | 19 | 0 | 6 | 0 | 97.2
CCC(=O)c1c(-c2ccccc2)c2cc(Cl)ccc2c(=O)n1Cc1cc(C(=O)NC2CC2)n(C)n1 | 2 | 1 | 0 | 0 | 4 | 0 | 5 | 10 | 0 | 0 | 0 | 21 | 0 | 20 | 0 | 10 | 3 | 0 | 6 | 99.7
Cc1nnc(-c2ccc(C)c(-c3ccc(C(=O)O)cc3)c2)o1 [GW608005] | 7 | 0 | 7 | 0 | 0 | 0 | 30 | 25 | 1 | 10 | 0 | 0 | 0 | 13 | 4 | 3 | 0 | 24 | 0 | 1
COc1ccc(Nc2nccc(N3CCC(NS(=O)(=O)c4ccc(NC(C)=O)cc4)C3)n2)cc1 (centres unmarked) [GSK1379729] | 14 | 12 | 64 | 0 | 13 | 22 | 12 | 6 | 12 | 21 | 4 | 0 | 17 | 57 | 19 | 66 | 0 | 95.6 | 5 | 20
COc1cc(OC)cc(-c2cc3cnc(N)nc3nc2NC(=O)NC(C)(C)C)c1 | 0 | 0 | 0 | 0 | 0 | 0 | 7 | 9 | 7 | 0 | 0 | 0 | 0 | 0 | 0 | 0 | 0 | 0 | 0 | 0
Cn1c(=O)c(F)c(Nc2ccc(I)cc2F)c2c(=O)n(OC[C@H](O)CO)cnc21 | 0 | 81 | 0 | 0 | 0 | 0 | 0 | 0 | 0 | 0 | 5 | 0 | 0 | 0 | 3 | 2 | 14 | 9 | 1 | 18
CN1C(=O)C(Nc2cc(Cl)c(O)c(Cl)c2)=C(c2ccc(Cl)cc2)C1=O [SB-404321] | 0 | 0 | 12 | 0 | 6 | 0 | 0 | 0 | 0 | 0 | 0 | 0 | 0 | 0 | 0 | 13 | 0 | 0 | 0 | 24
Nc1nc(N)c2nc(-c3ccccc3)[nH]c2n1 [SKF-12778] | 10 | 13 | 57 | 11 | 15 | 15 | 4 | 17 | 12 | 12 | 0 | 34 | 0 | 3 | 8 | 11 | 84 | 50 | 39 | 20
COc1cccc(-n2cnc3c(N)ncnc32)c1 [SKF-97416] | 26 | 13 | 0 | 16 | 34 | 0 | 50 | 32 | 0 | 5 | 0 | 38 | 42 | 0 | 0 | 0 | 58 | 44 | 19 | 0
Cc1cccc(-c2nc(Nc3ccc4c(cnn4C)c3)c3ccccc3n2)n1 [GW876731] | 0 | 14 | 0 | 35 | 10 | 0 | 1 | 13 | 21 | 15 | 0 | 0 | 0 | 0 | 0 | 15 | 16 | 26 | 0 | 1
Fc1cccc(CSc2nnc(-c3ccc4c(c3)CCO4)o2)c1 | 6 | 0 | 0 | 0 | 0 | 13 | 14 | 10 | 20 | 0 | 23 | 21 | 6 | 100 | 16 | 11 | 0 | 0 | 3 | 8
CCS(=O)(=O)c1ccc(OC)c(Nc2ncc(-c3ccc(F)cc3)o2)c1.Cl [GW591947] | 37 | 0 | 17 | 22 | 0 | 20 | 0 | 1 | 0 | 0 | 0 | 0 | 0 | 3 | 0 | 11 | 0 | 8 | 0 | 2
CN1C(=O)C(Nc2ccccc2)=C(c2ccccc2)C1=O [SB-300079] | 0 | 0 | 0 | 67 | 0 | 0 | 11 | 0 | 0 | 0 | 22 | 16 | 0 | 0 | 0 | 0 | 33 | 42 | 2 | 14
COc1cccc(C2=C(Nc3cccc(C(=O)O)c3)C(=O)NC2=O)c1 [SB-390770] | 1 | 7 | 5 | 20 | 0 | 8 | 0 | 6 | 0 | 19 | 0 | 0 | 7 | 0 | 1 | 1 | 2 | 33 | 94.7 | 22
CC(C)(C)c1ccc(C(=O)Nc2cn3cc(-c4ccccc4)ccc3n2)cc1 | 20 | 0 | 0 | 9 | 0 | 0 | 5 | 6 | 0 | 0 | 0 | 17 | 12 | 13 | 12 | 12 | 42 | 0 | 0 | 13
